TDP1 block: TDP1 (human) enzyme inhibition. recombinant TDP1, AlphaScreen DNA substrate cleavage. actives 0.28% (n = 350,000). Potency, µM (series often up to 130 µM), without a hit: at the top dose activity change, negative = inhibition, most hits filed as inhibitors; note: potency is the fitted concentration of half-maximal effect; nearly all actives have a fitted effect of over 40% in size
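Recombinant human Tdp1 (E. coli-expressed, 1 nM final) preincubated with compounds 15 min at room temperature, then 5'-biotin/3'-phosphotyrosine-FITC DNA substrate (15 nM final) added for 5 min. AlphaScreen beads (10 ug/ml final) added 10 min; cleavage lowers signal.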
IL-1B inflam inh: inflammasome signaling inhibition, IL-1 beta readout. THP-1 LPS/ATP IL-1B secretion, AlphaLISA, 16 h; active compounds read low. actives 4.7% (n = 360,000). activity change, % at 57.5 µM; in the data active = activity change below about -50%; inconclusive = mostly about -30% to -49%
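Secreted IL-1B measured by AlphaLISA bead assay after 16 h compound exposure of THP-1 cells; compounds (final up to 57.5 uM) added 1 h before LPS (250 ng/mL) and ATP (1.25 mM) stimulation; lower signal means less secretion.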
Six1-Eya2 blk: blocks human Six1 binding to Eya2; Q15475+O00167; AlphaScreen GST-Six1/His-Eya2 binding, biochemical; active compounds read low; activity change, % (test concentration not listed); actives 0.56% (n = 360,000); in the data active = activity change below about -65%; inconclusive = mostly about -30% to -63%
Target sequence (O00167 whole entry, looked up): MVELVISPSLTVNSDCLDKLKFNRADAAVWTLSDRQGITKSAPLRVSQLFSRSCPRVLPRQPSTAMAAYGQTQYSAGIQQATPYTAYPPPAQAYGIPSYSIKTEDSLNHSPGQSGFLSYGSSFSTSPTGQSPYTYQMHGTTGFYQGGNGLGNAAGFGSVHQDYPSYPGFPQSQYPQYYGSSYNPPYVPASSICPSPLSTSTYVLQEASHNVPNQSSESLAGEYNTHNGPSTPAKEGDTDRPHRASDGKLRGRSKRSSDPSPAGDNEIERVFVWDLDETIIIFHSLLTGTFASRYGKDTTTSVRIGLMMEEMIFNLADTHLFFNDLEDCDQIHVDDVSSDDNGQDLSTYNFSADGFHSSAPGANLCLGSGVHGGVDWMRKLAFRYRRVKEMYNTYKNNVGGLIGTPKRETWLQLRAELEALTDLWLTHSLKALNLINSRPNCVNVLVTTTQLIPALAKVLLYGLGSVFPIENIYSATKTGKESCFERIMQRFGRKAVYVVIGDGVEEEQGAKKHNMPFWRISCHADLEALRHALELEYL
Target sequence (Q15475 whole entry, looked up): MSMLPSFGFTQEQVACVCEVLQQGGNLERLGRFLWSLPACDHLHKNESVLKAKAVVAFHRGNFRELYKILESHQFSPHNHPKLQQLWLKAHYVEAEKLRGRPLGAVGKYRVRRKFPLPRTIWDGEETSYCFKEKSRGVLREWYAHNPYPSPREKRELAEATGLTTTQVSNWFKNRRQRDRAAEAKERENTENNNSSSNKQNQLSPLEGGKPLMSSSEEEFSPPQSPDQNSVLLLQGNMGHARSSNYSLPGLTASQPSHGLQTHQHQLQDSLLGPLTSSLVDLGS
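AlphaScreen luminescence read after one hour at 37 °C in darkness. Pin-transferred compounds met GST-Six1 and His-Eya2 protein (5X stock 250 nM/500 nM) plus glutathione donor and Ni-chelate acceptor beads (5X, 50 ug/mL).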
CtBP-E1A inh: CtBP/E1A binding inhibition | AlphaScreen GST-E1A/His-CtBP binding, 1536-well; active compounds read low | activity change, % (test concentration not listed) | actives 0.49% (n = 340,000) | AID 651724; in the data active = activity change below about -65%; inconclusive = mostly about -30% to -63%
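Homogeneous bead-based format: GST-tagged E1A captured on glutathione donor beads, His-tagged CtBP on nickel acceptor beads; compounds precede bead addition by 2 h at 37 °C.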
DT40 TDP1 CPT: DT40-hTDP1 cell growth loss with CPT; actives 12% (n = 420,000); Potency, µM (top dose mostly 46.2 µM), for the others: at the highest dose activity change, negative = growth inhibition, hits mostly inhibitors; chicken DT40 Tdp1-/-;hTDP1 cells + 20 nM CPT, ATP luminescence, 48 h; note: potency is the fitted concentration of half-maximal effect; nearly all actives have a fitted effect of over 55% in size
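Chicken DT40 Tdp1-/- cells stably complemented with human TDP1 were seeded at 400 cells/well in medium containing 20 nM camptothecin, exposed to pin-transferred compounds, and grown at 37 °C for at least 48 hr. Viability was read as ATP luminescence.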
TDP1 cell noCPT: qHTS for Inhibitors of human tyrosyl-DNA phosphodiesterase 1 (TDP1): qHTS in cells in absence of CPT | DT40 Tdp1-/- hTDP1 cells, no CPT, ATP luminescence, 48 h | Potency, µM (titrated, usually from 46.2 µM), for the others: at the top dose activity change, negative = growth inhibition, usual class: inhibitors | actives 15% (n = 420,000); note: potency is the fitted concentration of half-maximal effect; nearly all actives have a fitted effect of over 55% in size
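Camptothecin absent (DMSO only). Human TDP1-complemented DT40 knockout cells, 400 cells/well, 37 °C for minimum 48 hr; ATP measured via CellTiter-Glo, 30 min dark incubation, luminescence.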
Numbers without * were called inactive; ? = inconclusive; . = no result given; [ ] = another dose, or the depositor's remark. Compounds with a hit are over-represented: about 18% of the library has one in this group of screens. Unless noted, calls come from the whole dose curve; as a rule, active = well fitted curve in the direction sought with a large enough effect; inconclusive = small, poorly fitted or top-dose-only effect, or another doubt; inactive = no such curve, though single readings can be large; an effect the other way counts as inactive or inconclusive. % is set by controls: 0 for no effect and ±100 for the full control effect.

SMILES	TDP1 block	IL-1B inflam inh	Six1-Eya2 blk	CtBP-E1A inh	DT40 TDP1 CPT	TDP1 cell noCPT
CC(=O)NC(C)(c1ccccc1)c1nc(-c2ccc(F)c(Cl)c2)cs1 (configuration not stated)	.	-13	-8	6	15µM*	23µM*
CCOC(=O)c1c(C=O)c(C)n(Cc2ccccc2Cl)c1C	5%	-27	-15	-22	-5%	-15%
CN(CC(=O)Nc1ccc(Cl)c(C(F)(F)F)c1)C(=O)c1cc(-c2ccncc2)nc2ccccc12	.	-96*	-3	-1	?	18µM*
O=C(/C=C/c1ccc(O)c(O)c1)O[C@@H]1C[C@@](OC(=O)/C=C/c2ccc(O)c(O)c2)(C(=O)O)C[C@@H](O)[C@@H]1O	.	.	.	.	3%	?
Fc1ccc(Br)cc1C1C=C(c2cccnc2)Nc2ncnn21 (configuration not stated)	7%	29	4	-7	16µM*	16µM*
CC1CN(C(=O)c2cccc(S(=O)(=O)N3CCN(c4ccc(F)cc4)CC3)c2)CC(C)O1 (configuration not stated)	3%	5	-2	-4	26µM*	?
C/C(=N\NC(=O)c1cc(Cl)ccc1O)c1ccc(Br)s1	2%	18	4	-3	?	?
c1ccc(CC[C@@H]2CC[C@@H](CCc3ccccc3)N2)cc1	0%	-2	-2	6	12µM*	18µM*
COc1ccc(C)cc1S(=O)(=O)N(CC(=O)Nc1cc([N+](=O)[O-])ccc1C)c1ccc(C)c(C)c1	1%	0	-5	-1	8.2µM*	10µM*
CCOC(=O)c1c(NC(=O)CCS(=O)(=O)c2ccccc2)sc2c1CCN(C)C2	3%	0	4	5	16µM*	16µM*
c1nc(NC2CCCC2)c2[nH]cnc2n1	5%	-25	3	7	?	?
O=C1Nc2ccccc2-n2nnnc2C1N1CCN(c2ccccn2)CC1 (configuration not stated)	.	-1	5	3	0%	-10%
CCOC(=O)c1cnn2c(N)c(C#N)cnc12	-3%	-10	-3	.	6%	-19%
O=C(Nc1ccccc1C(=O)O)c1cccc(S(=O)(=O)N2CCCC2)c1	0%[12.3 µM]	.	.	.	-16%	-18%
CN(c1ccccc1C(=O)O)S(C)(=O)=O	5%	-1	2	4	10%	-7%
COc1cc(C=C(C(C)=O)C(C)=O)ccc1O	-3%	-67*	4	2	-23%	?
Cc1cc(C)c(NC(=O)CSc2nc(=O)n3cc(C)ccc3n2)c(C)c1	.	2	5	-4	?	?
CCCNC(=O)c1cnn2c(C(F)F)cc(-c3ccccc3)nc12	-1%	.	.	.	21µM*	21µM*
O=c1oc2ccc(Br)cc2cc1-c1csc(-c2ccccc2)n1	-4%	.	.	.	-10%	-12%
CC(Cc1ccccc1)C(=O)NCc1ccccn1 (configuration not stated)	3%	-6	4	7	5%	17%
CC(C)CCn1cnc2c(sc3nc4c(cc32)CSC(C)(C)C4)c1=O	1%	12	0	4	?	16µM*
Cc1csc2nc(CSc3ccc(Cl)cc3)cn12	5%	-91*	-7	9	?	23µM*
COc1ccccc1OCCn1cc(/C=N/NC(=O)c2ccncc2)c2ccccc21	.	-7	-14	-12	-28%	18µM*
CCCCCCCCN1C(=O)[C@H](CC(=O)NCCc2ccccc2OC)C[C@@]2(C(=O)OCC)CCCC=C12	.	?	-18	-4	?	29µM*
C[C@]12CCC(=O)C=C1[C@@H]1C[C@@H]1[C@H]1[C@@H]3[C@@H]4C[C@@H]4[C@@]4(CCC(=O)O4)[C@@]3(C)CC[C@@H]12	.	.	.	.	8.4µM*	7.5µM*
SMILES	TDP1 block	IL-1B inflam inh	Six1-Eya2 blk	CtBP-E1A inh	DT40 TDP1 CPT	TDP1 cell noCPT
CS(=O)(=O)Nc1cccc(-c2ccc3ncnc(Nc4ccc(F)cc4)c3c2)c1	10%[56.1 µM]	.	.	.	18µM*	?
CNC(=S)N/N=C/c1ccc(-c2cccc(C(=O)O)c2)o1	-9%	19	-10	-11	9.2µM*	8.2µM*
Cn1c(/C=C/c2ccccc2)nc2ccccc21	0%	19	10	.	?	16µM*
C=CCOc1cccn2c(N(C=O)Cc3ccccc3)c(CC)nc12	.	31	-2	10	13µM*	12µM*
CC(NCC(=O)Nc1cc(S(=O)(=O)N2CCOCC2)ccc1Cl)c1ccc(Cl)cc1Cl (configuration not stated)	.	-52*	-2	-1	?	23µM*
COC1CCN(Cc2cn(Cc3ccccc3)nc2-c2cc3ccccc3o2)CC1	-1%	?	-9	-6	?	26µM*
O=C(CCCN1C(=O)c2cccnc2Oc2ccc(Cl)cc21)NCc1ccc(F)cc1	2%	.	.	.	?	?
N#Cc1ccc(C(=O)Nc2nnc(-c3ccco3)o2)cc1	5%	28	-3	-10	?	6.5µM*
COc1cccc(Cn2cnc3c(sc4nc(C)cc(C)c43)c2=O)c1	6%	5	-22	-12	-11%	-19%
Cc1ccc(C(=O)NCC(c2ccco2)N2CCCCC2)s1 (configuration not stated)	0%	12	-5	.	?	?
CCCCN(C(=O)c1ccccc1OCc1ccc(F)cc1)c1c(N)n(CCC)c(=O)[nH]c1=O	1%	6	3	0	18µM*	?
CCCc1nc(SCC(=O)N2CCCc3ccccc32)c2c(=O)n(C)c(=O)n(C)c2n1	1%	59	-1	2	26µM*	23µM*
COc1ccc(C(=O)C=Cc2ccc(OCc3ccccc3)c(OC)c2)cc1OC	.	-90*	-2	-1	7.3µM*	4.6µM*
CCn1c(SCC(=O)N2CCC(C)CC2)nc2c1c(=O)n(C)c(=O)n2C	-10%[0.0935 µM]	31	2	2	3%	-15%
COc1ccc(/C=N/Nc2nnc(-c3ccccc3)c(=O)[nH]2)cc1	7%	-71*	-5	-13	12µM*	7.3µM*
COc1cc(/C=C2\C(=O)N(c3cccc(C(=O)O)c3)N=C2C)ccc1OCc1ccccc1	.	26	-5	-14	-16%	?
CN(C)C(=O)CN1CCN(c2nc3nonc3nc2N2CCCCC2)CC1	4%	-17	-20	-12	-15%	?
O=C(NCc1ccco1)c1cc(-c2ccco2)on1	2%	-20	-1	3	23µM*	?
COC(=O)N[C@H](c1ccccc1)[C@@]1(C)C[C@@H]1[C@@H](C)C(=O)Nc1ccc2ccccc2c1	5%	-6	2	.	?	?
O=C(C[n+]1cccc(C(=O)Nc2ccccc2)c1)c1ccccc1	.	-4	-21	-7	?	18µM*
